Abs 340nm: compound absorbs light at 340 nm | 65,000 tested, under 10 active | AID 708 | fold change at 10 µM | compound absorbance at 340 nm, fold over control;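 active means at 10 µM dose, initial 340 nm absorbance at least 2 fold that of control wells; inactive means change under 2 fold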;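 further: initial absorbance extrapolated from kinetic A340 decline of NADH oxidation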
Spn MK inh: inhibitors of Streptococcus pneumoniae mevalonate kinase | inhibition, % at 10 µM | purified MK, PK/LDH-coupled NADH absorbance 340 nm | hit rate 0.48% among 65,000;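 active means ranked among the strongest by inhibition in the single 10 µM screen, a fixed top-ranked set picked for dose follow-up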
Autofluor 339: intrinsic fluorescence of library compounds, ex339/em460 – biochemical, MLSMR library, data from DPM-DC assay, artefact control, profiling panel; compound autofluorescence, ex339/em460 nm, NADH buffer; active compounds read high; 1 = no-compound wells, NADH background; fluorescence fold increase at 10 µM; hit rate 5.5% among 65,000;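 active means at 10 µM, mean starting fluorescence two-fold or more over control wells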;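 further: signal is the first read of a kinetic run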
DPM-DC inhibit: S. pneumoniae DPM-DC inhibition. calls only at 10 µM. purified DPM-DC, PK/LDH coupled NADH fluorescence. hit rate 0.49% among 65,000. AID 556;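 active means the 320 compounds with the highest percent inhibition in the single-dose primary screen, excluding strongly autofluorescent ones, cut at about 32% in these data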;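 further: kinetic rate of NADH fluorescence loss reporting ADP formed by the decarboxylase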
NADH enzymes: blocks coupling enzymes of NAD/NADH assays; coupled PK/LDH NADH assays, four targets; IC50, µM (series often up to 10 µM); hit rate 0.02% among 65,000; AID 774;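 active means single-dose screening hits from any of four coupled enzyme assays that gave an IC50 when retested across doses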;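 further: the DPM-DC format reads NADH fluorescence rather than 340 nm absorbance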
PMK inhibit: blocks S. pneumoniae phosphomevalonate kinase. purified PMK, PK/LDH-coupled NADH absorbance 340 nm. inhibition, % at 10 µM. hit rate 0.49% among 65,000. AID 539;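 active means top-ranked compounds by inhibition in the single 10 µM screen, taking a fixed number of the strongest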
Each line names hits and unclear results; the compound was inactive in the other large screens; [ ] = dose if it differs, or a comment. Hits are enriched below; roughly 6.5% of the tested compounds scored in any of these assays.

COc1cc2c(cc1OC)C(=NCCC(=O)O)NC(C)(C)C2	none
COCCCNC(=O)c1c(N)n(/N=C/c2cccs2)c2nc3ccccc3nc12	Autofluor 339 2.3 (not shown: DPM-DC inhibit)
O=C(c1ccccc1)c1nnc(-c2ccccc2F)o1	none
c1ccc2c(c1)[nH]c1c(N3CCOCC3)ncnc12	none
Cc1cccn2c(=O)c(C=NCc3ccco3)c(Nc3ccc(Cl)cc3)nc12	none
C=CCNc1nc(N2CCOCC2)c(C#N)c2c1CN(C)CC2	none
O=C1CC(c2ccccc2)CC(O)=C1C=NCCN1CCN(C(=O)Nc2ccccc2)CC1 (stereo not drawn)	none
Cc1cc(N2C(=O)C3C4C=CC(C4)C3C2=O)ccc1Br (stereo not drawn)	none
Cc1ccc(NC(=O)Cc2nc(CSc3nnc(-c4ccc5c(c4)OCO5)o3)cs2)cc1	none
CSc1nsc(SCc2ccc(F)cc2)n1	none
Cc1ccc2c(c1)nc(NCCO)n2C	Autofluor 339 2.08
CCC(Sc1nccn1C)C(=O)Nc1nnc(C)s1 (stereo not drawn)	none
COC(=O)c1ccc(S(=O)(=O)N(Cc2cc3cc4c(cc3[nH]c2=O)OCO4)C2CCCCC2)cc1	Autofluor 339 3.6 (not shown: DPM-DC inhibit)
COc1ccc(CCn2nnnc2C(C(C)C)N2CCN(c3ncccn3)CC2)cc1OC (stereo not drawn)	none
Cc1cc(=O)n2[nH]c(-c3ccccc3Cl)cc2n1	PMK inhibit 25
COc1ccc(-c2nc(C#N)c(NCC3CCCO3)o2)cc1 (stereo not drawn)	Autofluor 339 2.27 (not shown: DPM-DC inhibit)
Cc1nc2nc(-c3ccccc3)cn2nc1C	Autofluor 339 2.2 (not shown: DPM-DC inhibit)
COc1ccc2[nH]cc(C(=O)N3CCCCC3)c(=O)c2c1	Autofluor 339 2.1
CCN(CC)S(=O)(=O)c1ccc(NCc2ccccc2)nc1	none
Cc1ccc(S(=O)(=O)N(Cc2cc3cc4c(cc3[nH]c2=O)OCCO4)CC2CCCO2)cc1 (stereo not drawn)	Autofluor 339 3.5 (not shown: DPM-DC inhibit)
CCOCCn1c(SCc2c(F)cccc2Cl)nc2c1c(=O)[nH]c(=O)n2C	none
CCSc1nnc([C@H](C)NC(=O)OC(C)(C)C)o1	none
COc1ccc(-c2nnc(Nc3nc4c(OC)cccc4s3)o2)c(OC)c1	Autofluor 339 2.33, DPM-DC inhibit active
O=c1nc2c(-c3ccccc3F)n[nH]n2c2ccccc12	Autofluor 339 5.06 (not shown: DPM-DC inhibit)
O=C(c1ccccc1F)N(Cc1ccccc1)C1CCS(=O)(=O)C1 (stereo not drawn)	DPM-DC inhibit active
Nc1cc(N)cc(-c2nc3ccccc3o2)c1	none
O=c1oc2c(CN3CCOCC3)c(O)c(Cl)cc2c2c1CCC2	Autofluor 339 3.8 (not shown: DPM-DC inhibit)
COc1ccc(Cn2c(=O)[nH]c3cc(C(=O)NCCCN4CCCC4=O)ccc3c2=O)cc1	none
CN1CCN(CCCNC(=O)C2CCN(c3nnc(-n4cccc4)s3)CC2)CC1	none
COc1ccc(-c2c3c(nc4sc(C(=O)Nc5cc(C)on5)c(N)c24)CCC3)cc1	Autofluor 339 2.65, DPM-DC inhibit active
COc1nc(-c2ccccc2)ccc1-c1noc(-c2cccnc2)n1	Autofluor 339 3.5 (not shown: DPM-DC inhibit)
Cc1cccc(-c2cc3nc4c(c(N5CCC6(CC5)OCCO6)n3n2)CCCC4)c1	none
O=c1[nH]c(NCCCO)nc2c1C1(CCCC1)Cc1ccccc1-2	Autofluor 339 2.1 (not shown: DPM-DC inhibit)
CCOC(=O)c1c(NC(=O)c2cccs2)sc2c1CC(C)(C)OC2	Autofluor 339 2.1
O=C(c1cccn2c(=O)c3cc(Cl)ccc3nc12)N1CCOCC1	Autofluor 339 3.3 (not shown: DPM-DC inhibit)
CCCCCC(=O)Nc1ccc2oc(-c3cncc(Br)c3)nc2c1	Autofluor 339 2.53
Fc1cccc2sc(N3CCOCC3)nc12	none
Cc1ccc(NCc2nnc(SCC(=O)Nc3cccc(O)c3)n2CC2CCCO2)c(C)c1 (stereo not drawn)	none
CCOC(=O)N1CCC(n2c(SCC(=O)Nc3nccs3)nc3ccsc3c2=O)CC1	none
CCOC(=O)N1CCC(NC(=O)c2cc(C(=O)Nc3ccc(OC)c(OC)c3)ccc2CO)CC1	none
c1cncc(-c2nc(Oc3ccc(-c4nnco4)cc3)c3c4c(sc3n2)CCCC4)c1	Autofluor 339 2.11 (not shown: DPM-DC inhibit)
CCOC(=O)COc1ccc2c(c1)C(=O)CC(C)(C)O2	Autofluor 339 4.8 (not shown: DPM-DC inhibit)
Cn1c(NCCCO)nc2c(c1=O)C1(CCCCC1)Cc1ccccc1-2	Autofluor 339 3.8 (not shown: DPM-DC inhibit)
COc1ccc(Cc2noc(-c3ccc(C)cc3)n2)cc1	none
Cc1ccc2c(c1)c1cccc3c1n2CCN3CCC(N)=O	Autofluor 339 2.2 (not shown: DPM-DC inhibit)
Cc1ccc2oc(=O)c3cc(C(=O)N4CCN(C(=O)c5ccco5)CC4)sc3c2c1	none
c1ccc2c(c1)ncc1cccn12	Autofluor 339 2.1 (not shown: DPM-DC inhibit)
Cc1coc2cc3oc(=O)c4c(c3cc12)CCC4	Autofluor 339 2.8, DPM-DC inhibit active[may fluoresce]
COCCCNc1oc(-c2ccccc2OC)nc1C#N	Autofluor 339 3.9 (not shown: DPM-DC inhibit)
Cc1nn(-c2ccccn2)c2c1C(c1ccsc1)C1=C(CCCC1=O)N2 (stereo not drawn)	Autofluor 339 4.9 (not shown: DPM-DC inhibit)
COCC(=O)Nc1nnc(-c2cccs2)s1	none
COc1ccc(Nc2nc(C)cc(C)c2C(N)=O)c(OC)c1	none
COc1ccccc1-c1nc(C#N)c(N2CCN(c3ccccc3)CC2)o1	none
CC(=O)C1=C(O)C=C(c2ccco2)CC1c1ccco1 (stereo not drawn)	none
CC(=O)c1cc2c(cc1NC(=O)c1cc(C)nn1-c1ccccc1)OCO2	Autofluor 339 2.2 (not shown: DPM-DC inhibit)
CCCCc1c(C)c2ccc(OCC(C)=O)cc2oc1=O	Autofluor 339 2.3 (not shown: DPM-DC inhibit)
COc1ccc(CCn2c(=N)c(C(=O)NCc3ccco3)cc3c(=O)n4ccccc4nc32)cc1	none
C=CCN(C(=O)CCC(=O)O)C1CC(=O)N(c2ccc(OCCC)cc2)C1=O (stereo not drawn)	none
N#Cc1nc(-c2ccco2)oc1N1CCN(c2ccccc2)CC1	none
O=C(CSc1nnc(Cn2c(=O)sc3ccccc32)n1-c1ccccc1)Nc1nccs1	none
COCCn1c(C2CCCCC2)nc2sc3ccccc3c(=O)c2c1=O	none
CCCc1nn(C)c2c1C(c1ccncc1)C(C#N)=C(N)O2 (stereo not drawn)	none (no result: PMK inhibit)
CCOc1ccccc1OCCCCN1CCCC1	Spn MK inh 50.0
Cc1ccc(-n2nc(C(=O)NCc3ccco3)c3c4ccccc4n(C)c3c2=O)cc1	Autofluor 339 2.2
Cn1c(N)c(C(=O)c2cc(-c3ccccn3)nc3ccccc23)c(=O)[nH]c1=O	none
C=CCOC(=O)C1=C(C)NC(SCC(=O)NC(=O)OCC)=C(C#N)C1c1cccnc1 (stereo not drawn)	Autofluor 339 3.1
CC(C)n1c(=NC(=O)c2ccco2)c(C#N)cc2c(=O)n3ccccc3cc21	Autofluor 339 2.93 (not shown: DPM-DC inhibit)
CCn1c(SCc2c(F)cccc2Cl)nnc1-c1ccco1	none
CCSc1nnc(-c2cccs2)o1	none
CC(C)=CC(=O)Nc1ccc(Br)cc1	PMK inhibit active

Screening data (PubChem BioAssay)
